# Shown are actives, neighbours in structure and some others; about 5% of the full set was active somewhere.
# CHT PAM: human CHT allosteric activation | AID 488977 | B-score at 10 µM | CHT-expressing cells, membrane potential dye, choline EC20; stronger effect = higher value; LV-AA mutant CHT in HEK293 cells | hit rate 0.49% among 310,000 | Q9GZV3;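 active means initial fluorescence not abnormally high and integrated response B-score, plate-corrected, over 3 SD above library mean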
# PREPL inhibitor: inhibits the human prolyl oligopeptidase-like enzyme. Q4J6C6. recombinant PREPL, fluorescence polarization activity-based probe. inhibition, % at 5.96 µM. hit rate 0.68% among 320,000; in the data active means inhibition above about 43%;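 further: 0% = enzyme with DMSO and 100% = wells lacking enzyme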
# ALR H2O2 inh: inhibitors of human sulfhydryl oxidase ALR; P55789; purified ALR, DTT oxidation, H2O2 HRP-luminol luminescence; inhibition, % (concentration not given with the values); hit rate 3.8% among 290,000;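 active means mean replicate inhibition above about 79%, with every replicate also reaching it, limit read from the data; inconclusive means only one of the two criteria met; inactive means mean below limit and not every replicate reaching it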
# Target sequence (P55789 whole entry, looked up): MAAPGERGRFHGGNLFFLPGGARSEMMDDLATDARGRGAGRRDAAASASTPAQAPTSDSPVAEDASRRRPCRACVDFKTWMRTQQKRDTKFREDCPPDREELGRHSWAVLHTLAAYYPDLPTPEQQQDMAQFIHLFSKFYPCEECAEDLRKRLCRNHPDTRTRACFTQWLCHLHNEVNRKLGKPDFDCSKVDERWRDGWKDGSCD
# AI-2 QS mod: modulators of Vibrio harveyi AI-2 quorum sensing system; Vibrio harveyi JMH597 AI-2 luminescence/OD600 ratio, 9 h; stronger effect = lower value; strain lacks LuxN and CqsS sensors; 0 = neutral-control median; activity change, % at 7.5 µM; hit rate 0.4% among 300,000; in the data active means activity change below about -75%, passing the limit was not always enough; inconclusive means no clear call, values can overlap the other calls;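 further: luminescence divided by OD600 gain over 9 h not by final OD600 alone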
# CHT block: inhibits the human high affinity choline transporter. CHT-expressing cells, membrane potential dye, choline response; stronger effect = lower value. B-score at 10 µM. Q9GZV3. hit rate 0.86% among 310,000;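 active means B-score over 3 SD under the library average, and starting fluorescence ratio not unusually high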;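 further: choline stimulus applied at its EC90 after an EC20 pre-addition; B-score computed on integrated fluorescence ratio after choline addition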
# * marks the source's active call; other numbers are inactive results; i = inactive; ? = inconclusive; nt = not tested or not shown.
SMILES,CHT PAM,PREPL inhibitor,ALR H2O2 inh,AI-2 QS mod,CHT block
CCc1ccc(OCC(=O)NNC(=S)NC(=O)C2CC2)c(Br)c1,i,nt,12.5,-85.0*,i
Cc1ccccc1-c1nc(CN2CCC(C(=O)N3CCC(C(N)=O)CC3)CC2)c(C)o1,i,37.9,-1.3,15.6,i
Cc1ccc(NC(=S)N(CCCN2CCOCC2)Cc2cccnc2)cc1C,i,5.8,0.5,18.6,i
COc1ccc(N2CCN(S(=O)(=O)c3cccc4cccnc34)CC2)cc1,i,7.7,77.9*,-7.6,i
COc1ccc(S(=O)(=O)N(Cc2cccs2)C2CCCC2)cc1,i,8.8,98.9*,25.8,i
O=C1CCN(S(=O)(=O)c2ccc(Br)cc2)CCN1,i,-3.5,-43.9,17.1,i
CN(Cc1cc(=O)n2ccsc2n1)C1CCCCC1,i,12.8,-15.1,6.7,i
C=CCn1c(SCC(=O)c2ccc(O)c(O)c2)nnc1-c1cccnc1,i,19.9,99.1*,3.4,i
C/C(=N\O)c1ccc2c3c([nH]c2c1)CCCC3,i,11.9,97.4*,26.6,i
CC(C)c1cccc(OCCCCN(C)C)c1,i,7.1,2.1,13.0,i
CC1CCCCC12NC(=O)N(CC(=O)Nc1ccc(OC(F)F)cc1)C2=O (stereo not given),nt,7.2,-23.3,nt,nt
COc1ccc(N2CCN(CC(=O)NC(C)c3ccccc3)CC2)cc1 (stereo not given),i,-1.8,95.1*,-3.2,i
Cc1ccc(NC(=S)NCC2CCN(C(C)c3ccccc3)C2)cc1C (stereo not given),i,-3.4,31.2,10.6,i
O=C(CCSc1ccccc1)NNC(=O)c1ccccc1F,i,3.6,1.5,nt,i
S=c1[nH]nc(Cc2ccccc2)n1Cc1ccco1,i,3.2,88.8*,8.4,i
O=C(c1ccc(NS(=O)(=O)c2ccc(F)cc2)cc1)N1CCC1,i,8.5,-1.2,9.7,i
O=C(O)CNS(=O)(=O)c1c(Cl)cccc1Cl,i,-3.9,-4.6,4.8,i
CCN(CCCNC(=O)C1CCN(S(=O)(=O)N2CCOCC2)CC1)c1cccc(C)c1,i,1.2,99.5*,14.8,i
Cc1nc2ccc(S(=O)(=O)NC(C(=O)Nc3nccs3)C(C)C)cc2s1 (stereo not given),i,-2.2,91.8*,26.4,i
Cc1ccc(Nc2nnc(SCc3cc(=O)n4cc(C)ccc4n3)s2)cc1,i,7.2,98.8*,3.6,i
CC1CC(C)CN(S(=O)(=O)c2cccc3cccnc23)C1 (stereo not given),i,5.7,91.6*,2.7,i
O=C(NC(=S)N1CCN(c2ccccc2)CC1)c1c(F)cccc1F,i,20.1,98.8*,-1.3,i
COc1ccccc1N1CCN(C(=O)CSc2ccccc2)CC1,i,11.8,98.7*,6.1,i
O=C1CC(c2ccc(O)c(O)c2)Oc2cc(O)cc(O)c21 (stereo not given),i,0.2,98.8*,21.1,i
CCN(c1ccc(NC(=O)COC(=O)c2ccc3ccccc3n2)cc1)C(C)C,i,6.3,96.0*,17.9,i
SMILES,CHT PAM,PREPL inhibitor,ALR H2O2 inh,AI-2 QS mod,CHT block
COc1ccc(-c2nc(CS(=O)CC(=O)NCc3ccc(F)cc3)c(C)o2)cc1 (stereo not given),i,-14.6,98.5*,13.5,i
CC(=O)C1=C(O)C(=O)N(c2ccc(O)cc2)C1c1ccc(Cl)cc1 (stereo not given),i,5.7,81.0*,14.9,i
COc1ccc(OC(C)C(=O)NC(C)c2ccccc2)cc1 (stereo not given),i,-0.2,-22.6,14.5,i
Cc1ccc(NC(=O)Nc2cccs2)cc1,i,18.5,98.1*,13.0,i
O=C(CN1C(=O)NC2(CCCC2)C1=O)NNC(=O)c1ccccc1,i,14.9,-2.8,-5.4,i
COC(=O)c1[nH]c2cc(OC)ccc2c1N=CN(C)C,i,-4.0,88.4*,29.8,i
O=C(O)c1ccc(CSc2nc3ccc(NC(=O)c4ccccc4C(=O)O)cc3s2)cc1,i,3.1,99.2*,18.3,i
O=C(c1ccc(Cn2cc(Cl)cn2)cc1)N1CCN(c2ccccc2)CC1,i,9.5,98.3*,15.1,i
COc1cccc(-c2nc(CS(=O)(=O)CC(=O)NCc3ccc(Cl)cc3)c(C)o2)c1,i,-15.6,-8.6,17.8,i
Oc1cc2ccccc2cc1-c1n[nH]c(=S)n1Cc1ccco1,i,8.2,nt,26.7,i
Cc1ccc(NC(=O)CN2C(=O)NC3(CCCCC3)C2=O)cc1S(=O)(=O)N1CCOCC1,nt,20.3,-0.3,nt,nt
Cn1c(=O)[nH]c(NCCc2ccc(O)cc2)c([N+](=O)[O-])c1=O,i,1.2,80.7*,14.6,i
Oc1c(Cl)cc(Cl)cc1C=Nc1ccccc1N1CCCC1,i,9.4,98.1*,7.3,i
O=C(O)CCS(=O)(=O)c1nc(-c2cccs2)cc(C(F)(F)F)n1,i,-0.3,97.3*,26.0,i
O=C(NC1CCC(Oc2ccc(C(=O)O)cc2)CC1)NC12CC3CC(CC(C3)C1)C2 (stereo not given),nt,-1.3,-7.9,nt,nt
COc1ccc(N2CCN(C(=O)C3CC(O)CN3S(=O)(=O)c3ccc([N+](=O)[O-])cc3)CC2)cc1 (stereo not given),i,8.9,84.2*,3.1,i
CCN1CCN(c2c(Cl)cccc2NC(=O)c2cccs2)CC1,i,-3.9,-1.3,6.2,i
CCc1ccc(C(=O)O)cc1,i,-9.0,3.4,19.9,i
O=c1[nH]c2ccc(NC(=S)Nc3ccccc3Cl)cc2[nH]1,i,3.6,?,19.1,i
C/C(=N/Nc1ccc([N+](=O)[O-])cc1)c1ccc(C)cc1C,i,23.2,98.2*,18.7,i
Cc1nc(SCC(=O)c2ccccc2)n[nH]1,i,8.6,90.0*,10.2,i
CC(C)N1C(=O)S/C(=C\c2ccc(-c3ccc(Cl)c(C(=O)O)c3)o2)C1=O,i,-6.2,7.8,13.6,i
CN(CC(=O)Nc1ccccc1C(F)(F)F)C(=O)c1ccc(N2C(=O)CCC2=O)cc1,i,-9.5,-11.0,33.9,i
Cc1cc(-c2ccccc2)n(-c2cc(N/N=C/c3ccccc3O)ncn2)n1,i,-5.3,-18.9,nt,i
